Experimental data from paper PMC7862700, “An all-to-all approach to the identification of sequence-specific readers for epigenetic DNA modifications on cytosine”.

Legend:
Test in all cases: DAPPL (digital affinity profiling via proximity ligation, sequencing); 10 mM Tris-HCl pH 7.5, 50 mM NaCl, 1 mM DTT, 4% glycerol, room temperature, 30 min; GST-TFs on glutathione beads, 16-mer random dsDNA library, 0.1% formaldehyde crosslink after washing; high values mean tight binding
Settings in all cases: protein: recombinant; tags: N-terminal GST; dsDNA, one strand shown
GABPA = molecular target: T1, GABPA (Homo sapiens, UniProt Q06546 1-454)
T1 sequence: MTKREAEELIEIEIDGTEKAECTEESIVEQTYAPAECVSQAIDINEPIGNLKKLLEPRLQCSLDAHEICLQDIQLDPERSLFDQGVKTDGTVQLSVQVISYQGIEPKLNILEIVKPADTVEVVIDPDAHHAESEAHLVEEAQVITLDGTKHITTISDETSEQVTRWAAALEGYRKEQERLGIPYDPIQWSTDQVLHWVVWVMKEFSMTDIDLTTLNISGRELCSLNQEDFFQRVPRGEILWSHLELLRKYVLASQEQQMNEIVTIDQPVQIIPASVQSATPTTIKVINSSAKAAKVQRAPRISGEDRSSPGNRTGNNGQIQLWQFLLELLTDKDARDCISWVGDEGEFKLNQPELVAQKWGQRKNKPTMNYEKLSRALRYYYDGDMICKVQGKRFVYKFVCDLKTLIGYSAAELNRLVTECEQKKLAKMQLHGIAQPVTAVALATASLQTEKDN
Summary of the method: (§1)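 The binding signal reported is, for every hexamer, its read frequency for a factor over its read frequency for the tag-only sample. Reads came from pools of yeast-expressed, GST-fused human transcription factors on glutathione beads, barcoded with DNA and mixed with that sample, which were incubated with 200 nmole of a random double-stranded 16-mer DNA library in Tris/NaCl/DTT/glycerol buffer at room temperature for 30 min. After washing, the pools were crosslinked with 0.1% formaldehyde, proximity-ligated with BsaI/T4 ligase for 1 h at 37 °C, PCR-amplified and sequenced on an Illumina NextSeq500.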

ELF1 = ELF1 (Homo sapiens, UniProt P32519 1-619)
Summary of the method: as §1

FEV = molecular target: T2, FEV (Homo sapiens, UniProt Q99581 1-238)
T2 sequence: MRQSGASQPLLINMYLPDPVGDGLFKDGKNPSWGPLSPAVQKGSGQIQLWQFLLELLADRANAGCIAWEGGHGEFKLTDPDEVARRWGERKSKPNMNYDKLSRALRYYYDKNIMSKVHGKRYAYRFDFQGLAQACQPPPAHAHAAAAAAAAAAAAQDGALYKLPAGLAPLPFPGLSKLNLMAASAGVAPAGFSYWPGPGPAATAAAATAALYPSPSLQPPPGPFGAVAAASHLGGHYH
Summary of the method: as §1

ETV3 = molecular target: T3, ETV3 (Homo sapiens, UniProt P41162-2 1-143)
T3 sequence: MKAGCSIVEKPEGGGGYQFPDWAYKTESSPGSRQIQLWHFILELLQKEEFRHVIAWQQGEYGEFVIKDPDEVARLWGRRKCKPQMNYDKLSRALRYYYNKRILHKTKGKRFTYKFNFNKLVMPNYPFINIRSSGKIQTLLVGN
Summary of the method: as §1

SPDEF = molecular target: T4, SPDEF (Homo sapiens, UniProt O95238 1-335)
T4 sequence: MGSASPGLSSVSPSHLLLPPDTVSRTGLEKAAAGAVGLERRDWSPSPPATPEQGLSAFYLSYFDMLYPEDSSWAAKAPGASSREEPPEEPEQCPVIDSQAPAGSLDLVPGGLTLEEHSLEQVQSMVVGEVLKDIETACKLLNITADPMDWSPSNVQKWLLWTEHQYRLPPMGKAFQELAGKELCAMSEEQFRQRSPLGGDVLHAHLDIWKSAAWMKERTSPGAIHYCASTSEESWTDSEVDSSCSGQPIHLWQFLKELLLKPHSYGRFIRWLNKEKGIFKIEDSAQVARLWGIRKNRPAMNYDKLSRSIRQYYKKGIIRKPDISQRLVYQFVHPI
Summary of the method: as §1

EHF = molecular target: T5, EHF (Homo sapiens, UniProt Q9NZC4 1-300)
T5 sequence: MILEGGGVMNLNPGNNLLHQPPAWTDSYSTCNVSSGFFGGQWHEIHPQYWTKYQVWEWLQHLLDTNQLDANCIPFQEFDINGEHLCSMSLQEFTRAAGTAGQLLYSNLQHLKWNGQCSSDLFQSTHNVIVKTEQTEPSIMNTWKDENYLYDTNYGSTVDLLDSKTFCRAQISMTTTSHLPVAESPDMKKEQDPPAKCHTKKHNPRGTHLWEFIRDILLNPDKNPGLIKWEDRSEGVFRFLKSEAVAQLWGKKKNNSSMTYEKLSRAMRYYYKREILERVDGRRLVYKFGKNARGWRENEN
Summary of the method: as §1

ELF5 = molecular target: T6, ELF5 (Homo sapiens, UniProt Q9UKW6-2 1-255)
T6 sequence: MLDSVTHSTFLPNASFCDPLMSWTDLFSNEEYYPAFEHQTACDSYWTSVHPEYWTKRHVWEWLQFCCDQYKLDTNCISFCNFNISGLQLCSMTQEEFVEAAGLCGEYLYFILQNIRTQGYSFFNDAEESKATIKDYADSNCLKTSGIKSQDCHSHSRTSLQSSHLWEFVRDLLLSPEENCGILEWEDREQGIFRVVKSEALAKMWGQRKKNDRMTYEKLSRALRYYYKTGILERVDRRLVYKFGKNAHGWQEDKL
Summary of the method: as §1

ERF = molecular target: T7, ERF (Homo sapiens, UniProt P50548 1-548)
T7 sequence: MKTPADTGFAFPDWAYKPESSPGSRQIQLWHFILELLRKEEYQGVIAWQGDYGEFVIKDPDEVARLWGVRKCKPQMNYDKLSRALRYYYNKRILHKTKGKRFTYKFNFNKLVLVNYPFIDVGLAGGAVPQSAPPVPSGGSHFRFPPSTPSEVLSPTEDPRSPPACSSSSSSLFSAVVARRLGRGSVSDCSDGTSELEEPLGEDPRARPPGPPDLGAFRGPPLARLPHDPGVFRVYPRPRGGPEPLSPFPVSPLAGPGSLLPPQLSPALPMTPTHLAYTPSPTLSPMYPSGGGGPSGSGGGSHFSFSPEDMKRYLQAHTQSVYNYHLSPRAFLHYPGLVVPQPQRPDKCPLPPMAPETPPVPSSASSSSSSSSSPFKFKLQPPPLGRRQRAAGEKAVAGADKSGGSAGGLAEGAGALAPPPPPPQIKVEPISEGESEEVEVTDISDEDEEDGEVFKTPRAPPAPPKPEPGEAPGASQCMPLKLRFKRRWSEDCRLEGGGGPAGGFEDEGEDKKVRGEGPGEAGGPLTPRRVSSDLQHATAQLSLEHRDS
Summary of the method: as §1

ETS2 = molecular target: T8, ETS2 (Homo sapiens, UniProt P15036 1-469)
T8 sequence: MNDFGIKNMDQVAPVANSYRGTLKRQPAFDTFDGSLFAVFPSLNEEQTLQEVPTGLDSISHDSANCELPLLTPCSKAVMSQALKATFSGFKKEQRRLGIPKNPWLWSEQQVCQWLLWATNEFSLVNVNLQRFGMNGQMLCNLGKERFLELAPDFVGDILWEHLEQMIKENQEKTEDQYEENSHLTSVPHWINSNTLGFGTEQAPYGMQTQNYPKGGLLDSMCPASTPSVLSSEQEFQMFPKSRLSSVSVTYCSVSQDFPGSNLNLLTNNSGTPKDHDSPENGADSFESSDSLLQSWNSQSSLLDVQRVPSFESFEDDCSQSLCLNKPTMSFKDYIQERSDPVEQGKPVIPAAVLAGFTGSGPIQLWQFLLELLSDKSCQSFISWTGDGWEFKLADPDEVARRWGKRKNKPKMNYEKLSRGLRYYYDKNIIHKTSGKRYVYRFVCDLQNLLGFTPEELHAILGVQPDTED
Summary of the method: as §1

ELK3 = molecular target: T9, ELK3 (Homo sapiens, UniProt P41970 1-407)
T9 sequence: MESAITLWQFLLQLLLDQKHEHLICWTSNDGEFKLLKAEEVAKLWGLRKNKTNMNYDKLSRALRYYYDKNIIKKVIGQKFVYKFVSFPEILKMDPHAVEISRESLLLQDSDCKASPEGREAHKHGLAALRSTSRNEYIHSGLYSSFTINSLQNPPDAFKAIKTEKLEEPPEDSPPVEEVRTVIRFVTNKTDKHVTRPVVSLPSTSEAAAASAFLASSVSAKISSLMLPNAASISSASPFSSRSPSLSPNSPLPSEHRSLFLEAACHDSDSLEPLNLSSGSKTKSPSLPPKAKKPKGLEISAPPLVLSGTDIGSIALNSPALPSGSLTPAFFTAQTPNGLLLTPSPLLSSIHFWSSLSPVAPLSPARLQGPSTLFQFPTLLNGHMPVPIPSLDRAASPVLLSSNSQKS
Summary of the method: as §1

ETV7 = molecular target: T10, ETV7 (Homo sapiens, UniProt Q9Y603 1-341)
T10 sequence: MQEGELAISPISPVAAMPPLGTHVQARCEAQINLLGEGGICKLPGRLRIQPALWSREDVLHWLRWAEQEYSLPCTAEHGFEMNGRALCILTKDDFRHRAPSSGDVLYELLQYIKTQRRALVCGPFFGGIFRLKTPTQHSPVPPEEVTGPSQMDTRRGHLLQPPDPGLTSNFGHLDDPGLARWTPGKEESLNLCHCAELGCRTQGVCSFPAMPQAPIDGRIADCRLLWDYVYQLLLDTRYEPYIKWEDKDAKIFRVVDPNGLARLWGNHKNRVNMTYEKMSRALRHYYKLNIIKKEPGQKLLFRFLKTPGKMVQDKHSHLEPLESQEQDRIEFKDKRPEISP
Summary of the method: as §1

ERG = molecular target: T11, ERG (Homo sapiens, UniProt P11308 1-479)
T11 sequence: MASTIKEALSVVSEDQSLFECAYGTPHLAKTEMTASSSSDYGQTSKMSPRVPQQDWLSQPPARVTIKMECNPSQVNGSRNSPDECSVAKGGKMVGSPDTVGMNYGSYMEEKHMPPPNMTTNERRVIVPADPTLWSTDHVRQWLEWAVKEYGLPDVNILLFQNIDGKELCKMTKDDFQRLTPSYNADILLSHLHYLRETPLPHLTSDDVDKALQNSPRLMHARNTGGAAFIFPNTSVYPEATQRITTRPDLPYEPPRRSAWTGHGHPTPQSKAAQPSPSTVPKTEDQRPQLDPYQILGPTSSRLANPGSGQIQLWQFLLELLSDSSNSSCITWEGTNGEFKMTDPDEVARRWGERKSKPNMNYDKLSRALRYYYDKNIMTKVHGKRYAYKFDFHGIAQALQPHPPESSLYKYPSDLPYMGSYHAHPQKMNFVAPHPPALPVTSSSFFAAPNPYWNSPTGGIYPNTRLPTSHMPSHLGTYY
Summary of the method: as §1

ETV3L = molecular target: T12, ETV3L (Homo sapiens, UniProt Q6ZN32 1-361)
T12 sequence: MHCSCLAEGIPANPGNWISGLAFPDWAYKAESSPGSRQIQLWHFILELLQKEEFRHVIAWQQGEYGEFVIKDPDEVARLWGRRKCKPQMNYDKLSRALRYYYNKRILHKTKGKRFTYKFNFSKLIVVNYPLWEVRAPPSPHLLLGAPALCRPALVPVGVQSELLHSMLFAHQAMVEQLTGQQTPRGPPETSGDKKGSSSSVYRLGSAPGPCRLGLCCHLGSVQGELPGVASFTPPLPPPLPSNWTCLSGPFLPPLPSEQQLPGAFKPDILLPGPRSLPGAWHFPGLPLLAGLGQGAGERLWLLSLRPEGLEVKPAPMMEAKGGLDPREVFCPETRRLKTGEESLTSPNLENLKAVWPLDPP
Summary of the method: as §1

ETV1 = ETV1 (Homo sapiens, UniProt P50549 1-477)
Summary of the method: as §1

SPIB = SPIB (Homo sapiens, UniProt Q01892 1-262)
Summary of the method: as §1

Sequence of ELF1 (P32519 whole entry): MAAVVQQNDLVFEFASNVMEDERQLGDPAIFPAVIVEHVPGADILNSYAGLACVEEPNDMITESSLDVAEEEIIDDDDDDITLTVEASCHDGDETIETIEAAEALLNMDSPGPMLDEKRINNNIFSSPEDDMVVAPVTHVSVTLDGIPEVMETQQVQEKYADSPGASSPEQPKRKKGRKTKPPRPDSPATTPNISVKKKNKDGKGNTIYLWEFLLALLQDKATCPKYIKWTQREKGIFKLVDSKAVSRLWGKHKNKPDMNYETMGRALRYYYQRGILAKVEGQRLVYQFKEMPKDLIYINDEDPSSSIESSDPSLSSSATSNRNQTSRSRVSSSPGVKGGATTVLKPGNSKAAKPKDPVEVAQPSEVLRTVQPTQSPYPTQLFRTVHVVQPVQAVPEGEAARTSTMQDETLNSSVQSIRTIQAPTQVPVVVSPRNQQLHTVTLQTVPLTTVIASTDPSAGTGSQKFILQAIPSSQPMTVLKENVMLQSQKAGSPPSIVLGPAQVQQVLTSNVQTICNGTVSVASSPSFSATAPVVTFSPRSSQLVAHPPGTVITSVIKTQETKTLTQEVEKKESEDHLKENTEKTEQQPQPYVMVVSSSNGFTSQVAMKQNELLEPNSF
Sequence of ETV1 (P50549 whole entry): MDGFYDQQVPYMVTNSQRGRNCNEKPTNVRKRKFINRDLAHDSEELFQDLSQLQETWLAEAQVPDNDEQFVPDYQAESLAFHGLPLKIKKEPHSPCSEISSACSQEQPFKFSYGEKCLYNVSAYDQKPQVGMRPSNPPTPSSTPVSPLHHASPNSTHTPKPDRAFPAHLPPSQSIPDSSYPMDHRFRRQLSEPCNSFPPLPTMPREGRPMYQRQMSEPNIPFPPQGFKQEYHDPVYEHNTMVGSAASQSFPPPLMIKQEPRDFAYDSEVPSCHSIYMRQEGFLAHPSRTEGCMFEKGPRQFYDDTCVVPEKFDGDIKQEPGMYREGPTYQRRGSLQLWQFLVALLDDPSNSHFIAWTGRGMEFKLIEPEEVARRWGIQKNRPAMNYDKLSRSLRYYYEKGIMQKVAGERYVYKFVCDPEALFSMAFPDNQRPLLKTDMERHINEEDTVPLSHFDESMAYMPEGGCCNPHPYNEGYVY
Sequence of SPIB (Q01892 whole entry): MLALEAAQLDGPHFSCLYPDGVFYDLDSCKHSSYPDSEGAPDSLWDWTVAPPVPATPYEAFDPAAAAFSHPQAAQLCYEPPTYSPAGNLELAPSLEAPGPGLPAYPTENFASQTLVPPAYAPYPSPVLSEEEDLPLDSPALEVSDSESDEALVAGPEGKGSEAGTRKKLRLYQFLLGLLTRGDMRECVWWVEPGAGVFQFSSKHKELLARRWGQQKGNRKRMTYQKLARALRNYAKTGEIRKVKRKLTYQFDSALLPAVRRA

Sequence: AGGACT
- binding signal (GABPA): 1.05 fold enrichment (6-mer frequency, TF over GST control)
- binding signal (ELF1): 1 fold enrichment (6-mer frequency, TF over GST control)
- binding signal (FEV): 1.01 fold enrichment (6-mer frequency, TF over GST control)
- binding signal (ETV3): 1.06 fold enrichment (6-mer frequency, TF over GST control)

Sequence: GATGTG
- binding signal (SPDEF): 1.18 fold enrichment (6-mer frequency, TF over GST control)
- binding signal (ETV3): 1.01 fold enrichment (6-mer frequency, TF over GST control)

Sequence: CGGTAA
- binding signal (EHF): 1.01 fold enrichment (6-mer frequency, TF over GST control)
- binding signal (ELF5): 1.05 fold enrichment (6-mer frequency, TF over GST control)

Sequence: TGGGCC
- binding signal (ERF): 1.03 fold enrichment (6-mer frequency, TF over GST control)

Sequence: CGCATC
- binding signal (SPDEF): 1.02 fold enrichment (6-mer frequency, TF over GST control)

Sequence: GGCCAC
- binding signal (GABPA): 1.02 fold enrichment (6-mer frequency, TF over GST control)
- binding signal (ELF1): 1.03 fold enrichment (6-mer frequency, TF over GST control)
- binding signal (EHF): 1.03 fold enrichment (6-mer frequency, TF over GST control)
- binding signal (FEV): 1.05 fold enrichment (6-mer frequency, TF over GST control)
- binding signal (ETS2): 1 fold enrichment (6-mer frequency, TF over GST control)

Sequence: CAGCAA
- binding signal (ELK3): 1.01 fold enrichment (6-mer frequency, TF over GST control)
- binding signal (ERF): 1.04 fold enrichment (6-mer frequency, TF over GST control)
- binding signal (ETV7): 1.06 fold enrichment (6-mer frequency, TF over GST control)

Sequence: CCTGTC
- binding signal (ERG): 1.01 fold enrichment (6-mer frequency, TF over GST control)
- binding signal (ETV7): 1.03 fold enrichment (6-mer frequency, TF over GST control)

Sequence: GGGCTG
- binding signal (GABPA): 1.03 fold enrichment (6-mer frequency, TF over GST control)
- binding signal (ERF): 1.03 fold enrichment (6-mer frequency, TF over GST control)
- binding signal (ETV3L): 1.03 fold enrichment (6-mer frequency, TF over GST control)
- binding signal (ETV7): 1.05 fold enrichment (6-mer frequency, TF over GST control)

Sequence: GTGGAC
- binding signal (ERF): 1.03 fold enrichment (6-mer frequency, TF over GST control)

Sequence: CGCGGT
- binding signal (ETV1): 1.03 fold enrichment (6-mer frequency, TF over GST control)

Sequence: CCGGGC
- binding signal (SPDEF): 1.05 fold enrichment (6-mer frequency, TF over GST control)

Sequence: GGTTGC
- binding signal (SPIB): 1 fold enrichment (6-mer frequency, TF over GST control)
- binding signal (ETV3L): 1.01 fold enrichment (6-mer frequency, TF over GST control)

Sequence: CGGTAC
- binding signal (SPIB): 1.06 fold enrichment (6-mer frequency, TF over GST control)
- binding signal (FEV): 1.05 fold enrichment (6-mer frequency, TF over GST control)
- binding signal (ETV1): 1.01 fold enrichment (6-mer frequency, TF over GST control)
- binding signal (SPDEF): 1.07 fold enrichment (6-mer frequency, TF over GST control)
- binding signal (ELF5): 1.02 fold enrichment (6-mer frequency, TF over GST control)

Sequence: TTGGAC
- binding signal (ERF): 1.02 fold enrichment (6-mer frequency, TF over GST control)
- binding signal (ETV3): 1.01 fold enrichment (6-mer frequency, TF over GST control)
